Counter-ions that a name gives are not always drawn.
These compounds were tested on SARS-CoV-2 low-rank motif (SARS-low) (assay: normalised indicator fluorescence (fraction of RNA + indicator signal without compound); higher = less displacement of indicator (weaker competition)). Conditions: compound concentration: 5 uM; 30 min; indicator: TO-PRO-1 0.1 uM; RNA concentration: 0.1 uM.
In short: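 Values are ratios: indicator fluorescence, less a buffer-plus-indicator blank, over the RNA-plus-indicator signal with no compound, as the mean of two independent experiments. This displacement screen used TO-PRO-1 or TO-PRO-3 with RNA in 96-well plates, in 20 mM phosphate pH 7.0, 20 mM NaCl, 80 mM KCl. Compounds went in at about 5 uM final, and readings were taken after 30 min on an Infinite 200 PRO at 485 or 620 nm excitation.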

Structure (SMILES)	normalised indicator fluorescence
C[C@@H]1O[C@@H](Oc2c(-c3cc(O)c(O)c(O)c3)oc3cc(O)cc(O)c3c2=O)[C@H](O)[C@H](O)[C@H]1O [Myricetrin]	0.999
COc1ccc(-c2nc(-c3cc(C(F)(F)F)cc(C(F)(F)F)c3)n(Cc3ccc(C(N)=O)cc3)c2-c2ccc(OC)cc2)cc1 [Apoptozole]	1.12
CCc1oc2ccccc2c1C(=O)c1cc(Br)c(O)c(Br)c1 [Benzbromarone]	1.02
CC1(C)CC(=O)c2c(C(F)(F)F)nn(-c3ccc(C(N)=O)c(N[C@H]4CC[C@H](O)CC4)c3)c2C1	1.02
CN(C)C[C@@H]1CCn2cc(c3ccccc32)C2=C(C(=O)NC2=O)c2cn(c3ccccc23)CCO1 [Ruboxistaurin hydrochloride]	1.14
CN(C)CCCN1c2ccccc2CCc2ccc(Cl)cc21 [Clomipramine hydrochloride]	1.07
O=CN1CC/C(=C/c2ccc3c(c2)OCO3)C1=O	1.02
O=c1cc(-c2ccccc2)oc2cc(O)c(O)c(O)c12 [Baicalein]	0.791
CC(=O)Oc1c(C)c(C)c2c(c1C)CCC(C)(CCC[C@H](C)CCC[C@H](C)CCCC(C)C)O2 (stereo not given in full) [Vitamin E Acetate]	1.05
O=c1ccc2ccc(O)c(O)c2o1 [Daphnetin]	1.04
CC1(C)C=Cc2c(ccc3c2OC[C@@H](c2ccc(O)cc2O)C3)O1 [Glabridin]	1.12
Oc1ccc(-c2nc(-c3ccc(F)cc3)c(-c3ccncc3)[nH]2)cc1	1.2
CC(C)c1cc(-c2n[nH]c(=O)n2-c2ccc3c(ccn3C)c2)c(O)cc1O [Ganetespib]	1.26
CC(C)=CCC[C@](C)(O[C@@H]1O[C@H](CO)[C@@H](O)[C@H](O)[C@H]1O)[C@H]1CC[C@]2(C)[C@@H]1[C@H](O)C[C@@H]1[C@@]3(C)CC[C@H](O)C(C)(C)[C@@H]3[C@@H](O[C@@H]3O[C@H](CO)[C@@H](O)[C@H](O)[C@H]3O[C@@H]3OC[C@@H](O)[C@H](O)[C@H]3O)C[C@]12C [Notoginsenoside R1]	1.23
COC1=C(OC)C(=O)C(CCCCCCCCCCO)=C(C)C1=O [Idebenone]	1.21
CCNC(=O)c1noc(-c2cc(Cl)c(O)cc2O)c1-c1ccc(OC)cc1	1.27

Structure (SMILES)	normalised indicator fluorescence
CCOc1cc(C(=O)N2CCC(N3CCN(C)CC3)CC2)ccc1Nc1ncc2c(n1)N(C1CCCC1)c1ccccc1C(=O)N2C	1.2
Oc1ccc(OC2CCCCO2)cc1 (stereo not given) [Deoxyarbutin]	1.17
COC(=O)c1ccc([C@H]2c3[nH]c4ccccc4c3C[C@H](C(=O)OC)N2C(=O)CCl)cc1	1
Oc1ccc(OCc2ccccc2)cc1 [Monobenzone]	1.17
N=C(NCCCCCCNC(=N)NC(=N)Nc1ccc(Cl)cc1)NC(=N)Nc1ccc(Cl)cc1 [Chlorhexidine]	1.11
Nc1c(Br)cc(Br)cc1CN[C@H]1CC[C@H](O)CC1 [Ambroxol]	0.985
COc1nccnc1NS(=O)(=O)c1ccc(NC(=O)/C=C/c2ccc([N+](=O)[O-])s2)cc1 [Necrosulfonamide]	1.16
O=C(/C=C/C=C/c1ccc2c(c1)OCO2)N1CCCCC1 [Piperine]	1.02
COc1ccc([C@@H]2OC[C@H]3[C@@H]2CO[C@@H]3c2ccc(O[C@@H]3O[C@H](CO)[C@@H](O)[C@H](O)[C@H]3O)c(OC)c2)cc1OC [Forsythin]	1.1
COc1ccc(O)cc1 [4-Methoxyphenol]	1.12
Cc1c(F)cc(C(=O)NC2CC2)cc1-c1ccc(C(=O)NCC(C)(C)C)cn1 [Losmapimod]	1.24
Nc1ncnc2c1ncn2[C@@H]1O[C@H](CO)[C@@H](O)[C@@H]1O [Vidarabine]	1.11
CC(C)OC(=O)CCC/C=C\C[C@@H]1[C@@H](CC[C@@H](O)CCc2ccccc2)[C@H](O)C[C@@H]1O [Latanoprost]	1.12
COC1=C2C[C@@H](C)C[C@H](OC)[C@H](O)[C@@H](C)/C=C(\C)[C@H](OC(N)=O)[C@@H](OC)/C=C\C=C(/C)C(=O)NC(=CC1=O)C2=O [Geldanamycin]	1.15
O=c1cc(-c2ccc(O)c(-c3c(O)cc(O)c4c(=O)cc(-c5ccc(O)cc5)oc34)c2)oc2cc(O)cc(O)c12 [Amentoflavone]	1.31

Same assay, conditions: compound concentration: 5 uM; 30 min; indicator: TO-PRO-3 0.5 uM; RNA concentration: 0.5 uM

Structure (SMILES)	normalised indicator fluorescence
C[C@@H]1O[C@@H](Oc2c(-c3cc(O)c(O)c(O)c3)oc3cc(O)cc(O)c3c2=O)[C@H](O)[C@H](O)[C@H]1O [Myricetrin]	1.07
COc1ccc(-c2nc(-c3cc(C(F)(F)F)cc(C(F)(F)F)c3)n(Cc3ccc(C(N)=O)cc3)c2-c2ccc(OC)cc2)cc1 [Apoptozole]	1.14
CCc1oc2ccccc2c1C(=O)c1cc(Br)c(O)c(Br)c1 [Benzbromarone]	1.4
CC1(C)CC(=O)c2c(C(F)(F)F)nn(-c3ccc(C(N)=O)c(N[C@H]4CC[C@H](O)CC4)c3)c2C1	1.08
CO[C@@H]1[C@H](N(C)C(=O)c2ccccc2)C[C@H]2O[C@]1(C)n1c3ccccc3c3c4c(c5c6ccccc6n2c5c31)C(=O)NC4 [Midostaurin]	1.35
CN(C)C[C@@H]1CCn2cc(c3ccccc32)C2=C(C(=O)NC2=O)c2cn(c3ccccc23)CCO1 [Ruboxistaurin hydrochloride]	0.961
CN(C)CCCN1c2ccccc2CCc2ccc(Cl)cc21 [Clomipramine hydrochloride]	1.13
O=CN1CC/C(=C/c2ccc3c(c2)OCO3)C1=O	1.08
O=c1cc(-c2ccccc2)oc2cc(O)c(O)c(O)c12 [Baicalein]	0.739
CC(=O)Oc1c(C)c(C)c2c(c1C)CCC(C)(CCC[C@H](C)CCC[C@H](C)CCCC(C)C)O2 (stereo not given in full) [Vitamin E Acetate]	1.21
O=c1ccc2ccc(O)c(O)c2o1 [Daphnetin]	0.935
CC1(C)C=Cc2c(ccc3c2OC[C@@H](c2ccc(O)cc2O)C3)O1 [Glabridin]	1.2
Oc1ccc(-c2nc(-c3ccc(F)cc3)c(-c3ccncc3)[nH]2)cc1	1.23
CC(C)c1cc(-c2n[nH]c(=O)n2-c2ccc3c(ccn3C)c2)c(O)cc1O [Ganetespib]	1.28
CC(C)=CCC[C@](C)(O[C@@H]1O[C@H](CO)[C@@H](O)[C@H](O)[C@H]1O)[C@H]1CC[C@]2(C)[C@@H]1[C@H](O)C[C@@H]1[C@@]3(C)CC[C@H](O)C(C)(C)[C@@H]3[C@@H](O[C@@H]3O[C@H](CO)[C@@H](O)[C@H](O)[C@H]3O[C@@H]3OC[C@@H](O)[C@H](O)[C@H]3O)C[C@]12C [Notoginsenoside R1]	1.26
COC1=C(OC)C(=O)C(CCCCCCCCCCO)=C(C)C1=O [Idebenone]	1.12
CCNC(=O)c1noc(-c2cc(Cl)c(O)cc2O)c1-c1ccc(OC)cc1	1.43

Structure (SMILES)	normalised indicator fluorescence
CCOc1cc(C(=O)N2CCC(N3CCN(C)CC3)CC2)ccc1Nc1ncc2c(n1)N(C1CCCC1)c1ccccc1C(=O)N2C	1.03
Oc1ccc(OC2CCCCO2)cc1 (stereo not given) [Deoxyarbutin]	0.988
COC(=O)c1ccc([C@H]2c3[nH]c4ccccc4c3C[C@H](C(=O)OC)N2C(=O)CCl)cc1	1.16
C[C@@H]1O[C@@H](O[C@@H]2[C@@H](O)[C@H](OCCc3ccc(O)c(O)c3)O[C@H](CO)[C@H]2OC(=O)/C=C/c2ccc(O)c(O)c2)[C@H](O)[C@H](O)[C@H]1O [Verbascoside]	1.16
Oc1ccc(OCc2ccccc2)cc1 [Monobenzone]	1.21
N=C(NCCCCCCNC(=N)NC(=N)Nc1ccc(Cl)cc1)NC(=N)Nc1ccc(Cl)cc1 [Chlorhexidine]	1.16
Nc1c(Br)cc(Br)cc1CN[C@H]1CC[C@H](O)CC1 [Ambroxol]	0.984
Cn1cc(C2=C(c3cn(CCCSC(=N)N)c4ccccc34)C(=O)NC2=O)c2ccccc21 [Ro 31-8220 Mesylate]	1.01
COc1nccnc1NS(=O)(=O)c1ccc(NC(=O)/C=C/c2ccc([N+](=O)[O-])s2)cc1 [Necrosulfonamide]	0.996
O=C(/C=C/C=C/c1ccc2c(c1)OCO2)N1CCCCC1 [Piperine]	1.15
COc1ccc([C@@H]2OC[C@H]3[C@@H]2CO[C@@H]3c2ccc(O[C@@H]3O[C@H](CO)[C@@H](O)[C@H](O)[C@H]3O)c(OC)c2)cc1OC [Forsythin]	1.16
O=[N+]([O-])c1ccc(-c2nc(-c3ccc(F)cc3)c(-c3ccncc3)[nH]2)cc1	0.939
COc1ccc(O)cc1 [4-Methoxyphenol]	1.27
Cc1c(F)cc(C(=O)NC2CC2)cc1-c1ccc(C(=O)NCC(C)(C)C)cn1 [Losmapimod]	1.04
Nc1ncnc2c1ncn2[C@@H]1O[C@H](CO)[C@@H](O)[C@@H]1O [Vidarabine]	1.17
CC(C)OC(=O)CCC/C=C\C[C@@H]1[C@@H](CC[C@@H](O)CCc2ccccc2)[C@H](O)C[C@@H]1O [Latanoprost]	1.2
COC1=C2C[C@@H](C)C[C@H](OC)[C@H](O)[C@@H](C)/C=C(\C)[C@H](OC(N)=O)[C@@H](OC)/C=C\C=C(/C)C(=O)NC(=CC1=O)C2=O [Geldanamycin]	1.36
